PME-1 primary – PME-1 (human) inhibition; Q9Y570; recombinant PME-1, FP-Rh probe fluorescence polarization; inhibition, % at 5.9 µM; 0.53% of 320,000 active;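 active = inhibition above the campaign mean of all compounds plus 3 SD, cut at about 26% in these data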;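 also: competitive labeling of PME-1 active site by serine hydrolase directed probe; inhibitors block probe labeling so polarization falls and inhibition rises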
Target sequence (Q9Y570 whole entry, looked up): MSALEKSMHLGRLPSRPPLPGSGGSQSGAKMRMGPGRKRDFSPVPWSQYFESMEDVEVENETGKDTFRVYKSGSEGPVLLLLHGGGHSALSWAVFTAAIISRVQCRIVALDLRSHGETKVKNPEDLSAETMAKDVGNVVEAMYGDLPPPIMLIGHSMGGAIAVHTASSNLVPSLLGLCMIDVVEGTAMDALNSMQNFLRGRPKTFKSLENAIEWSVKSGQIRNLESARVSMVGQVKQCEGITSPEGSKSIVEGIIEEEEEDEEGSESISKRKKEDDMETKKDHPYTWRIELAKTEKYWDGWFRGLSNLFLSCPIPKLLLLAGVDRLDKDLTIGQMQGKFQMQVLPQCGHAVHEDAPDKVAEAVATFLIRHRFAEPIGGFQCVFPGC
pPAFAH FP inh – pPAFAH (human) enzyme inhibition | recombinant pPAFAH, FP-rhodamine probe fluorescence polarization | AID 463082 | 1.5% of 330,000 active | Q13093 | inhibition, % at 3.39 µM;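 active = inhibition above the mean inhibition across the screen plus 3 SD, cut at about 25% in these data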;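 also: inhibitors block binding of the rhodamine activity-based probe so polarization drops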
PAFAH1B3 FP inh – PAFAH1B3 (human) inhibition. 0.28% of 340,000 active. AID 492972. inhibition, % at 3.39 µM. Q15102. recombinant PAFAH1B3, FP-rhodamine probe, fluorescence polarization;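 active = inhibition above the screen-wide average of all tested compounds plus 3 SD, cut at about 25% in these data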
Target sequence (Q15102 whole entry, looked up): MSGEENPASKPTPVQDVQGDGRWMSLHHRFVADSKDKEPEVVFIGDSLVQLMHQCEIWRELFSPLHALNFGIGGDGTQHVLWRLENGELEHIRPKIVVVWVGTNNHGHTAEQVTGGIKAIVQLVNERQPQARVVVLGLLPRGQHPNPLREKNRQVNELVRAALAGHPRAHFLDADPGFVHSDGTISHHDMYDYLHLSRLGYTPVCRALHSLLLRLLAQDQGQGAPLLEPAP
PAFAH2 FP inh – inhibitors of human PAFAH2 | recombinant PAFAH2, FP-rhodamine activity probe, fluorescence polarization | inhibition, % at 3.39 µM | 0.99% of 340,000 active;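 active = inhibition above the mean over all tested compounds plus 3 SD, cut at about 30% in these data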;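 also: inhibitors block probe labeling of enzyme so polarization drops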
Fam108B inh – Fam108B inhibition, counter-screen for RBBP9 inhibitors; 0.33% of 300,000 active; recombinant Fam108B, FP-Rh probe fluorescence polarization; inhibition, % at 9.51 µM; AID 1947;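 active = inhibition above the screen mean inhibition plus 3 SD, computed separately per campaign, cut at about 18% in these data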;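 also: inhibitors lower polarization as less probe binds the enzyme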
PAFAH1B2 inh – PAFAH1B2 (human) inhibition; recombinant PAFAH1B2, FP-rhodamine activity probe, fluorescence polarization; 1.2% of 340,000 active; P68402; inhibition, % at 3.39 µM;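 active = inhibition above the mean of all tested compounds plus 3 SD, cut at about 24% in these data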
Numbers stand for hits; 0 = inactive; - = no result shown. An excerpt weighted towards active compounds, which were near 2.8% of everything screened.

SMILES	PME-1 primary	pPAFAH FP inh	PAFAH1B3 FP inh	PAFAH2 FP inh	Fam108B inh	PAFAH1B2 inh
CCCn1nc(C(=O)Nc2cccc(C(=O)OC)c2)c2ccccc2c1=O	0	0	0	0	0	0
COC(=O)C(C)(C)c1cccnc1C#N	-	-	0	0	-	0
O=C1NC(c2cccs2)C(C(=O)c2ccccc2)C(O)(C(F)(F)F)N1 (centres undefined)	0	0	0	0	0	32
Oc1ccc(-c2c(-c3ccsc3)sc3ccccc23)cc1	0	29	0	0	0	0
Cc1ccc(S(=O)(=O)N2CCN(C(C)C(=O)NCC(C)c3ccccc3)CC2)cc1 (centres undefined)	-	0	0	0	-	29.3
O=C(CN1CCN(S(=O)(=O)c2ccc(Br)s2)CC1)NC1CCCCC1	-	-	0	0	-	30
Cc1ccccc1-n1c(SC/C(O)=C(\C#N)c2nc3ccccc3[nH]2)nnc1-c1ccncc1	0	0	0	0	0	0
Cc1ccc(Cl)cc1NC(=O)C1CCCN(S(C)(=O)=O)C1 (centres undefined)	0	0	0	0	0	0
COc1ccc(NC(=O)N2CCCC(c3nc(-c4ccc(C(C)C)cc4)no3)C2)cc1 (centres undefined)	0	0	0	0	0	29.6
COc1cc2c(C#N)c(N3CCc4ccccc4C3)nc(N)c2c(N)n1	39	0	0	0	0	0
CN(c1ccccc1C(=O)NCc1ccccc1Cl)S(=O)(=O)c1ccccc1	0	0	0	0	0	0
Cc1cc(=O)n2nc(N3CCC(C(=O)NCc4cccc(Cl)c4)CC3)sc2n1	0	0	0	0	0	0
Cc1c(NS(=O)(=O)c2cc(C(=O)NCc3cccc(Cl)c3)ccc2Cl)c(=O)n(-c2ccccc2)n1C	-	-	0	0	-	0
Cc1cccc(C2=NN(c3ccc(Br)cc3)[C@@H](C(=O)N3CCOC3=O)[C@@H]2c2ccc(Cl)cc2)c1	-	0	0	0	-	0
Cc1cc(C)n(-c2ccc(C(=O)OCC(=O)Nc3ccc(S(=O)(=O)N4CCOCC4)cc3)cc2)n1	0	0	0	0	0	0
CCCC(=O)Nn1cnc2c(c1=O)C1(CCCC1)Cc1ccccc1-2	0	0	0	0	0	0
O=C(NNC(=O)c1ccccc1F)c1cccc(-n2cccc2)c1	0	26	0	0	0	0
COc1cccc(-c2nc(-c3ccccc3)c(-c3ccccc3)[nH]2)c1OCC(=O)O	-	-	0	0	-	24
Nc1nnc(CC(=O)N/N=C/c2cc([N+](=O)[O-])cc(Br)c2O)s1	0	28	0	0	0	25
COC(=O)c1ccc2c(c1)SC1=C(CCCC1=O)N2	29	0	0	0	0	0
COC(=O)N1C(=O)[C@@](c2ccccc2)(C2CCCC2)N1C(=O)OC	0	0	0	0	0	0
C=CC[C@@H](CC(=O)NCCO)C(=O)N[C@@H](C)COC(=O)[C@@H](CC=C)Cc1ccc(F)cc1	-	0	0	0	-	0
COc1cc(OC)cc(C(=O)NCC(=O)Nc2ccc(-c3ccccc3)cc2)c1	0	0	0	0	0	0
CN(Cc1ccccc1N1CCCC1)C(=O)c1cc2cc(Cl)ccc2o1	0	0	0	0	-	0
Cc1ccccc1-c1nc2sc(-c3ccccc3)cc2c(=O)o1	0	0	0	66.4	0	0
SMILES	PME-1 primary	pPAFAH FP inh	PAFAH1B3 FP inh	PAFAH2 FP inh	Fam108B inh	PAFAH1B2 inh
CC(NC(=O)COC(=O)c1cc2ccccc2cc1O)c1ccccc1 (centres undefined)	-	-	0	0	-	0
CCn1c(/C=C/c2c[nH]c3ccccc23)nc2ccccc2c1=O	44	0	0	0	0	0
CC(=O)NCc1ccc(C(=O)CSc2nnc(C3CC3)n2C2CC2)cc1	0	0	0	0	-	0
Cc1ccc(S(=O)(=O)NNC(=O)C(=O)NNS(=O)(=O)c2ccc(C)cc2)cc1	0	0	0	0	0	28
CCCCN(CC)C(=O)Cc1c(C(=O)O)[nH]c2ccc(Cl)cc12	0	0	0	0	0	50
CC(C(=O)Nc1ccccc1-c1ccccc1)N1CCN(S(=O)(=O)c2ccccc2)CC1 (centres undefined)	0	0	0	0	0	30.9
Cn1c(=O)c2c(nc(CN3CCN(C(c4ccccc4)c4ccccc4)CC3)n2CCCO)n(C)c1=O	30	0	0	0	0	0
Nc1nc(-c2ccc(F)cc2)cs1	0	0	0	0	0	55
Cc1ccc(C(=O)N(Cc2cccnc2)Cc2cc3cc(C)ccc3n3nnnc23)cc1	0	0	0	0	0	0
COc1ccc(C(=O)OCC(=O)N2CCCC2=O)c(OC)c1	0	0	0	0	0	0
Cc1ccc(C2C(C#N)=C(N)Oc3cc(N)ccc32)cc1 (centres undefined)	0	27	0	0	0	0
COc1cc2c(cc1OC)C1=NC(=O)CN1C(SCc1ccc(C)cc1)=N2	0	0	0	0	0	0
C#CCN1c2ccccc2Sc2cccnc21	29	0	0	0	0	0
CC1CC(C)CN(CCCNC(=O)c2ccc3c(c2)ncn3C2CCCC2)C1 (centres undefined)	0	0	0	0	0	0
CC(NC(=O)Cn1cc([N+](=O)[O-])cn1)c1ccc(C(C)(C)C)cc1 (centres undefined)	0	0	0	0	0	0
O=C1/C(=C/c2ccccn2)SC(=S)N1Cc1ccccc1	0	0	-	-	0	-
Cc1ccc(S(=O)(=O)N2[C@@H](c3cccc(Cl)c3)C(C(=O)O)=CC[C@H]2c2cccs2)cc1	0	0	0	0	0	27
CCOC(=O)C1=C(C)N=c2s/c(=C/c3ccco3)c(=O)n2C1c1cccc(OC)c1 (centres undefined)	0	33.5	-	-	0	-
COc1ccc(NS(=O)(=O)c2cccc(-c3nnc(-c4ccccc4)o3)c2)cc1	0	29.7	0	0	0	0
Cc1ccc(C)c(N2CCN(C(=O)Cc3c(C(=O)O)[nH]c4ccc(Cl)cc34)CC2)c1	0	0	0	0	0	0
Cc1[nH]n(-c2ncc(-c3ccc(Cl)cc3)s2)c(=O)c1C(c1ccc(Cl)cc1)C(C#N)C#N (centres undefined)	0	29	0	0	0	0
CN(C)c1ccc(NC(=O)Nc2cccc(Cl)c2)cc1	32	0	0	0	0	0
N#CC1=C(N)NC(SCc2ccc(F)cc2)=C(C#N)C12CCCCC2	0	0	0	0	0	27.6
CC(=O)NCC(=O)N(c1ccccc1)C1(C(=O)NC2CCCCC2)CCCCC1	0	0	0	0	0	27.6
O=C(NCCCNC(=O)c1ccco1)c1ccc(F)cc1	0	0	0	0	0	0
SMILES	PME-1 primary	pPAFAH FP inh	PAFAH1B3 FP inh	PAFAH2 FP inh	Fam108B inh	PAFAH1B2 inh
C/C(=N\Nc1nc2ccccc2s1)c1ccc(Br)s1	51	0	0	0	0	0
CCOC(=O)c1c(NC(C)=O)sc2c1CCN(Cc1ccccc1)C2	0	0	0	0	0	0
C=CCSc1n[nH]c2nc3c(c(=O)n12)C1(CCCC1)Cc1ccccc1-3	0	0	0	0	0	44
COc1ccc(NC(=O)C2CCN(C(=O)c3cccs3)CC2)cc1OC	31.6	0	0	0	0	0
O=C1C(=O)N(CNc2ccccn2)c2ccccc21	0	29	0	0	0	0
COc1cc([C@@H]2CC=C(C(=O)O)[C@H](c3ccccc3)N2S(=O)(=O)c2ccc(C)cc2)cc(OC)c1OC	0	0	0	0	0	0
CN(C(=O)COC(=O)C1CCN(S(=O)(=O)c2ccc3c(c2)OCCO3)CC1)C1CCS(=O)(=O)C1 (centres undefined)	0	0	0	0	0	0

Bioassay records: PubChem, The Scripps Research Institute Molecular Screening Center
